According to PubChem BioAssay AID1159580 (chemical genetic matrix, 2015):
Among all 5,500 compounds or so, about 2,000 (36%) were called active. Another 18% or so got no clear call; they are omitted. Rule as the data show it: active = normalized growth mostly below about 0.91 (no sharp cut-off); inconclusive = no clear call, values can overlap the other calls; inactive = mostly above about 0.92. The list shows a part of the results.

Assay: chemical genetic growth profiling, strain panel (AID 1159580);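 also: tested at 20 µM; growth read once vehicle control cultures reached saturation at 30 °C; 1 = growth at the plate median or of vehicle wells; lower values mean less growth of the strain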
Conditions: growth OD
[1] = S. cerevisiae deletion strains, locus YAL013W, strain DEP1, stronger effect = lower value
[2] = S. cerevisiae deletion strains, locus YBR229C, strain ROT2, stronger effect = lower value
[3] = S. cerevisiae deletion strains, locus YDL101C, strain DUN1, stronger effect = lower value
[4] = S. cerevisiae deletion strains, locus YDL134C, strain PPH21, stronger effect = lower value
[5] = S. cerevisiae deletion strains, locus YDR150W, strain NUM1, stronger effect = lower value
[6] = S. cerevisiae deletion strains, locus YEL061C, strain CIN8, stronger effect = lower value
[7] = S. cerevisiae deletion strains, locus YGR078C, strain PAC10, stronger effect = lower value
[8] = S. cerevisiae deletion strains, locus YHR030C, strain SLT2, stronger effect = lower value
[9] = S. cerevisiae deletion strains, locus YHR087W, strain rtc3, stronger effect = lower value
[10] = S. cerevisiae deletion strains, locus YJL187C, strain SWE1, stronger effect = lower value
[11] = S. cerevisiae deletion strains, locus YJR043C, strain POL32, stronger effect = lower value
[12] = S. cerevisiae deletion strains, locus YJR075W, strain HOC1, stronger effect = lower value
[13] = S. cerevisiae deletion strains, locus YLR039C, strain RIC1, stronger effect = lower value
[14] = S. cerevisiae deletion strains, locus YLR058C, strain SHM2 (second series), stronger effect = lower value
[15] = S. cerevisiae deletion strains, locus YLR085C, strain ARP6, stronger effect = lower value
[16] = S. cerevisiae deletion strains, locus YLR262C, strain YPT6, stronger effect = lower value
[17] = S. cerevisiae deletion strains, locus YML094W, strain GIM5, stronger effect = lower value
[18] = S. cerevisiae deletion strains, locus YMR219W, strain ESC1, stronger effect = lower value
[19] = S. cerevisiae deletion strains, locus YMR263W, strain SAP30, stronger effect = lower value
[20] = S. cerevisiae deletion strains, locus YNL153C, strain GIM3, stronger effect = lower value
[21] = S. cerevisiae deletion strains, locus YNL298W, strain CLA4 (second series), stronger effect = lower value
[22] = S. cerevisiae deletion strains, locus YNL322C, strain KRE1, stronger effect = lower value
[23] = S. cerevisiae deletion strains, locus YNR030W, strain Alg12, stronger effect = lower value
[24] = S. cerevisiae deletion strains, locus YOL006C, strain TOP1, stronger effect = lower value
[25] = S. cerevisiae deletion strains, locus YPL055C, strain LGE1, stronger effect = lower value
[26] = S. cerevisiae deletion strains, locus YPL241C, strain CIN2, stronger effect = lower value
[27] = S. cerevisiae deletion strains, locus YPR135W, strain CTF4, stronger effect = lower value

Measured: normalized growth

O=[N+]([O-])c1ccc(C2N(Cc3ccccc3)CCC3CCCCN32)cc1 (stereo unspecified)
inactive: [1] 1 | [2] 0.998 | [3] 1 | [4] 1.01 | [5] 0.997 | [6] 0.983 | [7] 1.01 | [8] 0.954 | [9] 0.985 | [10] 0.999 | [11] 1.01 | [12] 0.966 | S. cerevisiae deletion strains, locus YKL190W, strain CNB1, stronger effect = lower value 1.01 | [13] 1 | [14] 1.01 | [15] 1.02 | [16] 0.908 | [17] 0.983 | [18] 0.988 | [19] 0.998 | [20] 1.01 | [21] 1.01 | [22] 1.01 | [23] 1.02 | [24] 0.972 | [25] 0.985 | [26] 0.995 | [27] 1.03

COP(=S)(OC)Oc1cc(Cl)c(Cl)cc1Cl
active: [8] 0.127 | S. cerevisiae deletion strains, locus YHR079C, strain IRE1, stronger effect = lower value 0.163 | S. cerevisiae deletion strains, locus YJL095W, strain BCK1, stronger effect = lower value 0.163 | S. cerevisiae deletion strains, locus YJR066W, strain TOR1, stronger effect = lower value 0.08 | S. cerevisiae deletion strains, locus YLR113W, strain HOG1, stronger effect = lower value 0.163 | S. cerevisiae deletion strains, locus YNL183C, strain NPR1, stronger effect = lower value 0.0646 | S. cerevisiae deletion strains, locus YOR231W, strain MKK1, stronger effect = lower value 0.152 | S. cerevisiae deletion strains, locus YPL256C, strain CLN2, stronger effect = lower value 0.151

COc1cc(Cl)c(Cl)cc1Cl
inactive: [1] 0.991 | [2] 1 | [3] 0.997 | [4] 0.997 | [5] 1.01 | [6] 0.992 | [7] 1 | S. cerevisiae deletion strains, locus YGR229C, strain SMI1, stronger effect = lower value 0.997 | [8] 0.94 | [9] 1.01 | [10] 0.999 | [11] 0.974 | [12] 1.03 | [13] 0.986 | [14] 0.994 | [15] 1.06 | [16] 0.96 | [17] 1.03 | [18] 1.01 | [19] 1.01 | S. cerevisiae deletion strains, locus YMR307W, strain GAS1, stronger effect = lower value 1.06 | [20] 0.983 | [21] 0.948 | [22] 1.01 | [23] 0.98 | [24] 0.949 | [25] 1.1 | [26] 1.02 | [27] 0.91 | S. cerevisiae strains, strain wild type, stronger effect = lower value 0.981
